COUP-TFII inh = NR2F2 (human) inhibition, primary screen | P24468 | HEK293T NGFI-A luciferase reporter, luminescence | inhibition, % at 8.6 µM | actives 0.7% (n = 370,000);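 active means inhibition above a per-plate cutoff, mean inhibition of test wells between control levels plus 3 SD, cut at about 38% in these data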;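 further: cells cotransfected with COUP-TFII expression vector driving the NGFI-A reporter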
Target sequence (P24468 whole entry, looked up): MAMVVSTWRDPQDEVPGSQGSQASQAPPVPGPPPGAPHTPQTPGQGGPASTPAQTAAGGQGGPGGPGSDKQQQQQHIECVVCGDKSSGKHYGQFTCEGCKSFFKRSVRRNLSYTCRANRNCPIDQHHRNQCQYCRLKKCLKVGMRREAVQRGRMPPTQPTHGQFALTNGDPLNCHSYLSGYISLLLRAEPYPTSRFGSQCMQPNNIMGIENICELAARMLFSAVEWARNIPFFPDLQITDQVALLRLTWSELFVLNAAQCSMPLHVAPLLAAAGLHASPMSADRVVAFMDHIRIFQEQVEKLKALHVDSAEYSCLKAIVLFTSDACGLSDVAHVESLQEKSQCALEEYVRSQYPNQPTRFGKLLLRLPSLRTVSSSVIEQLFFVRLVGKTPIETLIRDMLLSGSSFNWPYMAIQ
NCOA2 inhibitor = human SRC2 (NCOA2) inhibition. Q15596. actives 0.17% (n = 370,000). AID 651957. HEK293 GAL4-SRC2 luciferase reporter, luminescence. inhibition, % at 9 µM;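 active means inhibition above the mean inhibition of all tested compounds plus 3 SD, set per campaign, cut at about 52% in these data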
LRH-1 inv ag = inverse agonists of human LRH-1 (NR5A2) | O00482 | HEK293T StAR-luciferase reporter, LRH-1 transfected, 24 h | inhibition, % at 3.6 µM | actives 0.13% (n = 360,000) | AID 602396;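 active means inhibition above the mean inhibition of all tested compounds plus 3 SD, cut at about 73% in these data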
NCOA3 inh = inhibits human SRC3 coactivator | HEK293 GAL4-SRC3 luciferase reporter, luminescence | inhibition, % at 3.6 µM | actives 0.17% (n = 360,000) | AID 588352;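 active means inhibition above a per-campaign cutoff, the mean of all compounds plus 3 SD, cut at about 60% in these data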;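 further: higher means less SRC3-driven luciferase light from the GAL4 reporter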
SRC1 inh = inhibits human SRC1 coactivator; HEK293 GAL4-SRC1 luciferase reporter, luminescence; inhibition, % at 3.6 µM; actives 0.12% (n = 360,000);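 active means inhibition above the campaign mean plus 3 SD, with each screening campaign given its own cutoff, cut at about 60% in these data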
GalR3 antagonist = blocks the human galanin receptor 3; actives 0.44% (n = 360,000); inhibition, % at 3 µM; HEK293 GalR3-CNG cAMP membrane potential fluorescence; galR3 body fused to GalR1 C-terminus;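 active means inhibition above the screen-wide average plus 3 SD, cut at about 13% in these data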;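 further: forskolin and galanin both at EC90 stimulate the cells; cAMP rise reported by CNG channel membrane potential dye signal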
Target sequence (O60755 1-299 limits assumed): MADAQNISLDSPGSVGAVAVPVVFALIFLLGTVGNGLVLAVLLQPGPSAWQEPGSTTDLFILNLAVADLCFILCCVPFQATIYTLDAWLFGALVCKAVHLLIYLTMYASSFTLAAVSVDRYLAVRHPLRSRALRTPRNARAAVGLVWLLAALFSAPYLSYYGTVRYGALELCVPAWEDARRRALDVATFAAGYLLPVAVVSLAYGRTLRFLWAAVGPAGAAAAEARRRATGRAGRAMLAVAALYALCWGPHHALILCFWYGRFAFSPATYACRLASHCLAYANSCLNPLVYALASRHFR
Gal4-VP16 ctr = counter-screen for COUP-TFII antagonists: inhibitors of VP16 | actives 25% (n = 2,500) | shares compounds with COUP-TFII inh | inhibition, % at 8.5 µM | HEK293 Gal4-VP16 luciferase reporter, luminescence; in the data active means inhibition above about 13%
COUP-TFII conf = confirmation of human COUP-TFII (NR2F2) inhibitors; AID 687008; HEK293 NGFI-A luciferase reporter, luminescence; actives 45% (n = 2,500); inhibition, % at 8.5 µM; shares compounds with COUP-TFII inh;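 active means mean inhibition over three repeats above a set limit taken from the earlier primary screen, cut at about 38% in these data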
Each line names hits and unclear results; the compound was inactive in the other large screens (follow-up assays come after a bar, where shown); ! = not active in a repeat. Sampled rows, rich in hits. Any-hit rate of the full collection: about 1.1%.

COCc1[nH]nc2c1C(c1ccc(C)cc1)NC2=O (stereo unspecified)	none (no result: LRH-1 inv ag, NCOA3 inh, SRC1 inh)
COc1ccc(C2CCc3cc4c(cc3C2=NOC(C)=O)OCO4)cc1OC (stereo unspecified)	COUP-TFII inh 44 | Gal4-VP16 ctr inactive | COUP-TFII conf inactive
COCc1ccc(C(=O)N2CCC(CCC(=O)Nc3cccc(C)c3)CC2)s1	COUP-TFII inh 40.1 | Gal4-VP16 ctr 30.2 | COUP-TFII conf inactive
COc1ccc(/C=C/c2nc3ccccc3c(=O)o2)cc1	COUP-TFII inh 79, NCOA2 inhibitor 77 | Gal4-VP16 ctr inactive | COUP-TFII conf inactive
O=C(O)Cn1cnc2c(OCc3ccccc3)ncnc21	none
O=C(O)c1ccc(NS(=O)(=O)c2cccc(C(=O)Nc3ccccc3[N+](=O)[O-])c2)cc1	none
COCCC1CCCCN1C(=O)c1cc(COc2ccc(C)nc2)on1 (stereo unspecified)	none
Cc1cc(Oc2ccc(N)cn2)cc(C)c1Cl	COUP-TFII inh 38 | Gal4-VP16 ctr inactive | COUP-TFII conf inactive
COc1cccc(COc2ncnc3sccc23)c1	none
CN(C)C=Nc1nc2c(Br)ccc(Br)c2cc1C(=O)NCC(C)(C)C	none (no result: LRH-1 inv ag, NCOA3 inh, SRC1 inh, GalR3 antagonist)
CCc1ccc(C(=O)Nc2ccc(OC)c(S(=O)(=O)N3CCCCC3)c2)cc1	COUP-TFII inh 57.8 | Gal4-VP16 ctr inactive | COUP-TFII conf inactive
C(#CC1=CCCCC1)CNCc1ccccc1	none (no result: LRH-1 inv ag, NCOA3 inh, SRC1 inh, GalR3 antagonist)
COc1cc(CNCc2ccncc2)cc(Br)c1OCc1ccccc1F	COUP-TFII inh 45.9 | Gal4-VP16 ctr inactive | COUP-TFII conf inactive
c1ccc(Nc2ncnc3sc4c(c23)CCC4)cc1	none
CCc1ccc(Nc2n[n+](-c3ccccc3)c(-c3c(Cl)cccc3Cl)s2)cc1	COUP-TFII inh 65.5 | Gal4-VP16 ctr 15.9 | COUP-TFII conf inactive
CN(C(=O)C1CCN(c2cncnc2)CC1)C1CCCCC1	none (no result: LRH-1 inv ag, NCOA3 inh, SRC1 inh, GalR3 antagonist)
S=C(Nc1ccccc1)Nc1ccc(OCc2ccc(Cl)cc2Cl)cc1	COUP-TFII inh 75.7, NCOA2 inhibitor 81.7 | Gal4-VP16 ctr 69.7 | COUP-TFII conf 70.5
COc1ccc(-c2nc(-c3ccccn3)no2)cc1	COUP-TFII inh 83, NCOA2 inhibitor 75, NCOA3 inh 69 | Gal4-VP16 ctr 60 | COUP-TFII conf 81
Cc1cc(C2=NNC(=NC3CC3)SC2)c(C)n1-c1ccccc1F	COUP-TFII inh 97.1, NCOA2 inhibitor 92.8, LRH-1 inv ag 89.5, NCOA3 inh 88.5, SRC1 inh 93.0 | Gal4-VP16 ctr 94.0 | COUP-TFII conf 108.2
O=C(c1cc2c(s1)-c1ccccc1S(=O)(=O)C2)N1CCN(Cc2ccccc2)CC1	COUP-TFII inh 39 | Gal4-VP16 ctr inactive | COUP-TFII conf inactive
O=C(NCc1ccc(F)c(F)c1)C1CCCN(c2nc3ccccc3o2)C1 (stereo unspecified)	none (no result: LRH-1 inv ag, NCOA3 inh, SRC1 inh, GalR3 antagonist)
O=S(=O)(c1ccccc1Cl)N1CCCC1c1nc(-c2ccccc2Cl)no1 (stereo unspecified)	none
O=C(Nc1ccccc1O)c1ccc(NS(=O)(=O)c2cccc3cccnc23)cc1	COUP-TFII inh 40 | Gal4-VP16 ctr inactive | COUP-TFII conf 38
COc1ccc2ccccc2c1C=NNC(=O)c1cc(-c2ccc(C)c(C)c2)n[nH]1	none (no result: LRH-1 inv ag, NCOA3 inh, SRC1 inh, GalR3 antagonist)
Cc1cccc(-c2cccc3c4c([nH]c23)[C@@H]2C[C@H](N(C)C(=O)NC3CCCCC3)[C@H]([C@H](C)O)CN2CC4)c1	none (no result: LRH-1 inv ag, NCOA3 inh, SRC1 inh, GalR3 antagonist)
CC(C)(C)c1ccc(-n2ncc3c2CCCC3NC(=O)CCC2=NNC(=O)CC2)cc1 (stereo unspecified)	COUP-TFII inh 38.9 | Gal4-VP16 ctr inactive | COUP-TFII conf inactive
Cc1ccc(NC(=O)C2CCN(S(=O)(=O)c3ccc4c(c3)NC(=O)C(C)S4)CC2)cc1Cl (stereo unspecified)	COUP-TFII inh 64.4 | Gal4-VP16 ctr inactive | COUP-TFII conf 46.9
COC(=O)CCC(=O)N1C2=NC3=C(C(=O)N(Cc4ccc5c(c4)OCO5)C3=O)C3N(C)c4ccccc4[C@]23C[C@H]1CO (stereo partly specified)	none (no result: LRH-1 inv ag, NCOA3 inh, SRC1 inh, GalR3 antagonist)
C[n+]1c2n(c3ccccc31)N=C(c1ccc(-c3ccccc3)cc1)CS2	COUP-TFII inh 70.4, NCOA3 inh 62.7 | Gal4-VP16 ctr inactive | COUP-TFII conf 64.6
NCCN1CCN(S(=O)(=O)c2ccc3c(c2)CCN3C(=O)C2CCC2)CC1	none (no result: LRH-1 inv ag, NCOA3 inh, SRC1 inh, GalR3 antagonist)
Cc1ccc(C)c(C(=O)c2ccccc2NC(=O)c2ccccn2)c1	none
COC(=O)[C@]12C[C@H](CC(=O)N3CCCC3)C(=O)N(Cc3ccc(Cl)cc3Cl)C1=C[C@H](COCc1ccccc1)O[C@@H]2C	none (no result: LRH-1 inv ag, NCOA3 inh, SRC1 inh, GalR3 antagonist)
CC(C)(C)c1ccc(Oc2ccc(NC(=O)c3ccccc3C(=O)O)cn2)cc1	COUP-TFII inh 80, NCOA2 inhibitor 85 | Gal4-VP16 ctr 47 | COUP-TFII conf inactive
O=C(Nc1ccn(Cc2ccccc2F)n1)c1ccc(COc2ccccc2Cl)cc1	COUP-TFII inh 61 | Gal4-VP16 ctr inactive | COUP-TFII conf inactive
C=C1C(=O)[C@]23C[C@H]1CCC2[C@@]1(C)C(C[C@@H]3O)[C@](C)(C(=O)OC)CC[C@@H]1OC(C)=O (stereo partly specified)	COUP-TFII inh 48.6, NCOA2 inhibitor 58.9, LRH-1 inv ag 83.1 | Gal4-VP16 ctr 63.8 | COUP-TFII conf 52.0
CC(C)(C)c1ccc(C(=O)Nc2cccc3c(=O)[nH][nH]c(=O)c23)cc1	COUP-TFII inh 48.3 | Gal4-VP16 ctr inactive | COUP-TFII conf 53.5
CN(C(=O)c1cn(C)c2ccccc12)c1ccc(Oc2cccnc2)cc1	COUP-TFII inh 47.2 (no result: LRH-1 inv ag, NCOA3 inh, SRC1 inh) | Gal4-VP16 ctr inactive | COUP-TFII conf inactive
CCOC(=O)C1CCN(S(=O)(=O)c2ccc3c(c2)N(C(C)=O)CC(C)S3)CC1 (stereo unspecified)	COUP-TFII inh 48.7 | Gal4-VP16 ctr inactive | COUP-TFII conf inactive
CC(C)(C)C(=O)Nc1cc2nn(-c3ccccc3)nc2cc1Cl	COUP-TFII inh 87, NCOA2 inhibitor 73, LRH-1 inv ag 83, NCOA3 inh 81, SRC1 inh 82 | Gal4-VP16 ctr 72 | COUP-TFII conf 101
Cc1ccc(-n2nc3c(=O)n(C(C)C(=O)NCCC4=CCCCC4)nc(C)c3c2C)cc1 (stereo unspecified)	COUP-TFII inh 71.0 | Gal4-VP16 ctr inactive | COUP-TFII conf 61.9
COc1cc2c(cc1OC)C(=O)C(c1ccc3c(c1)OCO3)CC2 (stereo unspecified)	none
O=C(Cc1ccccc1)Nc1ccc(C(=O)NCC2COc3ccccc3O2)cc1 (stereo unspecified)	none
CC(=O)N1CCc2cc(S(=O)(=O)NC3CCN(C(=O)OCc4ccccc4)CC3)ccc21	COUP-TFII inh 61 (no result: LRH-1 inv ag, NCOA3 inh, SRC1 inh, GalR3 antagonist) | Gal4-VP16 ctr inactive | COUP-TFII conf inactive
O=C(COC(=O)c1ccc2ccccc2n1)Nc1cccc(S(=O)(=O)NC2=NCCCCC2)c1	none
Fc1ccc(CC2CCN(c3ncnc4sccc34)CC2)cc1	COUP-TFII inh 73.9 (no result: NCOA2 inhibitor, LRH-1 inv ag, NCOA3 inh, SRC1 inh, GalR3 antagonist) | Gal4-VP16 ctr inactive | COUP-TFII conf 53.5
